A short description of test [1]: qHTS assay to identify small molecule antagonists of the retinoid acid receptor (RAR) signaling pathway - cell viability counter screen (AID 1159551). Also: % is scaled to controls: 0 for no effect and ±100 for the full control effect; nearly all actives have a fitted effect of over 35% in size. In short, it runs like this: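 ATP-based viability, C3RL4 cells, 6 h at 37 C with 1 uM final retinol co-added after compound; luminescence read 30 min post CellTiter-Glo, RT.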
In general terms: Quantitative high-throughput screening tests each substance at several concentrations.

A short description of test [2]: qHTS assay to identify small molecule antagonists of the retinoic acid receptor (RAR) signaling pathway (AID 1159552; also: nearly all actives have a fitted effect of over 50% in size; also: potency is read from the fitted curve at half-maximal effect). In short, it runs like this: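 Retinol at 1 uM final stimulated RARE-luciferase expression in C3RL4 cells exposed to test compounds for 6 hr at 37 C. Reduced luminescence, read 30 min after detection reagent, indicated pathway antagonism.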
The nature of test [3]: qHTS assay to identify small molecule agonists of the retinoic acid receptor (RAR) signaling pathway (AID 1159553). Also: % is scaled to controls: 0 for no effect and ±100 for the full control effect. In short, it runs like this: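 Quantitative high-throughput format: the Tox21 10K library was tested on C3RL4 RARE-luciferase cells for 6 hr at 37 C and 5% CO2, with luminescence measured after a 30 min room-temperature reagent step.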
Test [4] is described as follows: qHTS assay to identify small molecule antagonists of the estrogen related receptor (ERR) signaling pathway - cell viability counter screen (AID 1224818).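 Also: series mostly up to about 46 µM; viability measured after 17.5 h of compound exposure; % is scaled to controls: 0 for no effect and ±100 for the full control effect.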 In short, it runs like this: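 Quantitative high-throughput viability counter screen in ERR cells. Compounds (DMSO) incubated 17.5 h at 37 C; read-out was CellTiter-Fluor fluorescence.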
Test [5] is described as follows: qHTS assay to identify small molecule agonists of the estrogen related receptor (ERR) signaling pathway (AID 1224820). Also: % is scaled to controls: 0 for no effect and ±100 for the full control effect. In short, it runs like this: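 Following a 6 h settling period, 2,000 ERR cells per well receive DMSO-dissolved compounds by pin tool and incubate 18 h at 37 C; agonist activity is scored from One-Glo luminescence read 30 min post-addition.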
Test [6] concerns estrogen-related receptor alpha (ERRalpha) with PGC-1alpha coactivator, human. The experiment in a line: qHTS assay to identify small molecule antagonists of the estrogen related receptor signaling pathway with the pleiotropic PPARgamma coactivator (PGC) (AID 1224821; calls by dose curve;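 also: series mostly up to about 46 µM; % is scaled to controls: 0 for no effect and ±100 for the full control effect; lower luminescence signal means antagonism of PGC/ERR signalling; nearly all actives have a fitted effect of over 50% in size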). The gist of the method: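 Screening used NTP's PGC/ERR cells, dosed via pin tool with compound in DMSO alongside positive and negative controls. After 18 h at 37 C, One-Glo reagent sat 30 min at room temperature before luminescence detection.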

A short description of test [7]: qHTS assay to identify small molecule agonists of the estrogen related receptor signaling pathway with the pleiotropic PPARgamma coactivator (PGC) (AID 1224823). Also: % is scaled to controls: 0 for no effect and ±100 for the full control effect. The gist of the method: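 In this quantitative high-throughput screen, an 18 h, 37 C treatment of PGC/ERR cells with compounds in DMSO preceded a One-Glo luminescence read taken after 30 min at room temperature.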

Test [8] has as its target Luciferin 4-monooxygenase (Photinus pyralis) (UniProt P08659). Kind of test: qHTS assay to identify small molecule inhibitors of firefly luciferase (AID 1224835). Also: series mostly up to about 120 µM; % is scaled to controls: 0 for no effect and ±100 for the full control effect; nearly all actives have a fitted effect of over 25% in size. In short, it runs like this: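 Biochemical qHTS: compounds run as interplate titrations against purified firefly enzyme, with D-luciferin and ATP each at its KM concentration. Light output recorded by CCD imaging.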

The nature of test [9]: qHTS assay to identify small molecule agonists of the constitutive androstane receptor (CAR) signaling pathway - cell viability counter screen (AID 1224836). Also: series mostly up to about 92 µM; % is scaled to controls: 0 for no effect and ±100 for the full control effect; nearly all actives have a fitted effect of over 45% in size. The gist of the method: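 Cells were seeded and incubated 4 hrs. Compounds were added across 15 concentrations together with PK11195 at 0.75 uM final. Plates were incubated 23 hrs at 37 C. CellTiter-Fluor was added and fluorescence measured.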

Test [10] is described as follows: qHTS assay to identify small molecule antagonists of the constitutive androstane receptor (CAR) signaling pathway - cell viability counter screen (AID 1224837). Also: series mostly up to about 92 µM; % is scaled to controls: 0 for no effect and ±100 for the full control effect; nearly all actives have a fitted effect of over 45% in size. The gist of the method:
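Cells are seeded, rested 4 hr at 37 C/5% CO2, dosed with compound (15-point series) and 50 nM CITCO, incubated a further 23 hr, and then CellTiter-Fluor reagent is added before fluorescence is read. The line is HepG2 with stable hCAR and CYP2B6-2.2kb.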

Test [11] deals with Nuclear receptor subfamily 1 group I member 3 (Homo sapiens) (UniProt Q14994). The experiment in a line: qHTS assay to identify small molecule agonists of the constitutive androstane receptor (CAR) signaling pathway (AID 1224839). Also: nearly all actives have a fitted effect of over 15% in size. Also: potency is read from the fitted curve at half-maximal effect. In short, it runs like this:
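Cells were plated and incubated 4 hrs, then dosed with compounds at 15 concentrations. PK11195 was added to 0.75 uM final. After 24 hrs at 37 C, luciferase luminescence was measured.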

The nature of test [12]: qHTS assay to identify small molecule antagonists of the estrogen related receptor signaling pathway with the pleiotropic PPARgamma coactivator (PGC) from Tox21 10K library - cell viability counter screen (AID 1224840; active = well fitted cell-killing curve with a large enough effect in the repeat runs, not every such curve was filed as active; also: % is scaled to controls: 0 for no effect and ±100 for the full control effect; nearly all actives have a fitted effect of over 40% in size). The gist of the method:
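Cell viability is measured by CellTiter-Fluor fluorescence in PGC/ERR cells that receive compounds after a 6-hour attachment period and are then incubated 17.5 hours at 37 C.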

Test [13] in a line: qHTS assay to identify small molecule agonists of the estrogen related receptor signaling pathway with the pleiotropic PPARgamma coactivator (PGC) from Tox21 10K library (AID 1224842). Also: % is scaled to controls: 0 for no effect and ±100 for the full control effect; nearly all actives have a fitted effect of over 15% in size. The gist of the method: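 PGC/ERR reporter cell line, 2,000 cells per well, incubated 6 h at 37 C before 23 nL compound in DMSO was added. After 18 h at 37 C, One-Glo luminescence read following 30 min at room temperature.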

The nature of test [14]: qHTS assay to identify small molecule agonists of the hypoxia (HIF-1) signaling pathway - cell viability counter screen (AID 1224844; calls by dose curve; also: nearly all actives have a fitted effect of over 50% in size; also: potency is read from the fitted curve at half-maximal effect). In short, it runs like this:
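Viability counter screen: HRE-bla ME-180 cells plated 5 hrs before compound addition, treated 17 hrs at 37C and 5% CO2, then CellTiter-Glo added after the FRET reporter read; luminescence after 30 min.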

Test [15] can be described thus: qHTS assay to identify small molecule antagonists of the estrogen related receptor (ERR) signaling pathway from Tox21 library - cell viability counter screen (AID 1224834). Also: nearly all actives have a fitted effect of over 30% in size. Also: potency is read from the fitted curve at half-maximal effect. In short, it runs like this:
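Compounds in DMSO were pinned onto ERR cells that had been incubated for 6 h, and the plates were held at 37 C for 17.5 h. CellTiter-Fluor reagent was then added and fluorescence was measured after 30 min.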

Test [16] deals with Thyrotropin receptor (Homo sapiens) (UniProt P16473). The experiment in a line: qHTS assay to identify small molecule agonists of the thyroid stimulating hormone receptor (TSHR) signaling pathway (AID 1224843; calls by dose curve; also: % is scaled to controls: 0 for no effect and ±100 for the full control effect; nearly all actives have a fitted effect of over 45% in size). The gist of the method: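 HEK293/TSHR, 800 cells/well; cpd 30 min RT; add cAMP-d2 + anti-cAMP-cryptate, 1 h RT; fluorescence read on plate reader. 15-pt titration, n=3.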

Test [17] concerns the target Nuclear receptor subfamily 1 group I member 3 (Homo sapiens) (UniProt Q14994). Kind of test: qHTS assay to identify small molecule antagonists of the constitutive androstane receptor (CAR) signaling pathway (AID 1224838).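 Also: HepG2 cells stably expressing hCAR with CYP2B6 luciferase reporter stimulated by CITCO; % is scaled to controls: 0 for no effect and ±100 for the full control effect; nearly all actives have a fitted effect of over 40% in size.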 In short, it runs like this: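 Luminescence from a CYP2B6-2.2kb promoter reporter in hCAR-expressing HepG2 cells reflects CAR signaling. Cells received compounds at 15 concentrations and 50 nM CITCO (final), then incubated 24 h at 37 C/5% CO2.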

Test [18] in a line: qHTS assay to identify small molecule antagonists of the estrogen related receptor (ERR) signaling pathway (AID 1224819; also: potency is read from the fitted curve at half-maximal effect; nearly all actives have a fitted effect of over 50% in size). In short, it runs like this: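 ERR reporter cell line (NTP) plated at 2,000 cells/well, settled 6 h at 37C/5% CO2, then exposed to LOPAC compounds for 18 h at 37C. One-Glo luciferase luminescence read after 30 min at room temperature.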
A short description of test [19]: qHTS assay to identify small molecule antagonists of the estrogen related receptor signaling pathway with the pleiotropic PPARgamma coactivator (PGC) from Tox21 10K library (AID 1224841; call rule not given here). The gist of the method:
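Cells stably carrying the PGC/ERR reporter, seeded at 2,000 per well, received pin-transferred compounds 6 h post-plating. Exposure lasted 18 h at 37 C. Signal: One-Glo luminescence.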

Values joined by “and” are separate entries in the source; they are usually repeats but may differ in a detail not shown here. Equal values may be shown once. Records with an inconclusive call do not appear. Values without a mark were called inactive. Active and inactive are the calls of the source. Unless noted, calls follow the shape of the dose curve; as a rule, active = well fitted curve in the direction sought with a large enough effect in the repeat runs; inconclusive = weak or mixed curves; inactive = no such curve, though single readings can be large; an effect the other way counts as inactive or inconclusive.

Luciferin 4-monooxygenase (Photinus pyralis), sequence (P08659 whole entry, looked up): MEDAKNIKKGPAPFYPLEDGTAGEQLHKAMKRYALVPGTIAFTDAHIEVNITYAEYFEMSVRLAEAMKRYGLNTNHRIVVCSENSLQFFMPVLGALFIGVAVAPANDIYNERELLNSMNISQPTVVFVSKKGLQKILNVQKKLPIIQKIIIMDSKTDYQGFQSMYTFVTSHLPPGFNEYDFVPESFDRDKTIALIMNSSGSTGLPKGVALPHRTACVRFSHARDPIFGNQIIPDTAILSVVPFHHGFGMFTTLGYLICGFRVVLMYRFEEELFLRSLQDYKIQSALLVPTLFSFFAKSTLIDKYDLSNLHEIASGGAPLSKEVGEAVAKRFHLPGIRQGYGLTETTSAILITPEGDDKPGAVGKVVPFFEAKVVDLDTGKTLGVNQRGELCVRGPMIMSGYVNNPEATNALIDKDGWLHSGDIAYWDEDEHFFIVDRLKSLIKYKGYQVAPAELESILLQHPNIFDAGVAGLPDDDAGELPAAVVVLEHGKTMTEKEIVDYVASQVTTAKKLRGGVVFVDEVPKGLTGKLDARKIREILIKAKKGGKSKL
Thyrotropin receptor (Homo sapiens), sequence (P16473 whole entry, looked up): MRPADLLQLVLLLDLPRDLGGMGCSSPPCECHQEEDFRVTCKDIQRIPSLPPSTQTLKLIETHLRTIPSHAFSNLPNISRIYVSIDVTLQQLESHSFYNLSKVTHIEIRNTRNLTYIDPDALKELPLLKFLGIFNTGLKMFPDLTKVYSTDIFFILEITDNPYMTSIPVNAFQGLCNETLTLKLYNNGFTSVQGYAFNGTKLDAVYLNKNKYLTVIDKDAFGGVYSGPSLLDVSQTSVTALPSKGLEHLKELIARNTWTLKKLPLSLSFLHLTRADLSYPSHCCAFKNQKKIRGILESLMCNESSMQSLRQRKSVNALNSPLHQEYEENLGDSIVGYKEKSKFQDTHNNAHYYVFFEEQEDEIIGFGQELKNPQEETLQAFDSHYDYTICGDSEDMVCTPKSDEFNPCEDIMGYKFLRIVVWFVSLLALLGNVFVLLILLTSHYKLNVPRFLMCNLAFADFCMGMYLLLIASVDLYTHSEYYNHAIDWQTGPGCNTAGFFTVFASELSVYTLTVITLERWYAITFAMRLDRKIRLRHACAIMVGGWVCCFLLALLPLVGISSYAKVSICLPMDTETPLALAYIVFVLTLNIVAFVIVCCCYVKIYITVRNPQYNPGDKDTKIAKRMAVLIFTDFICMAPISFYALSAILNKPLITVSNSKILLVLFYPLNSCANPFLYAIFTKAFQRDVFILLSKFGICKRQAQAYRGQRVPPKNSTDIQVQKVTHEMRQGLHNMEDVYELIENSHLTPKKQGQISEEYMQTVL
Nuclear receptor subfamily 1 group I member 3 (Homo sapiens), sequence (Q14994 whole entry, looked up): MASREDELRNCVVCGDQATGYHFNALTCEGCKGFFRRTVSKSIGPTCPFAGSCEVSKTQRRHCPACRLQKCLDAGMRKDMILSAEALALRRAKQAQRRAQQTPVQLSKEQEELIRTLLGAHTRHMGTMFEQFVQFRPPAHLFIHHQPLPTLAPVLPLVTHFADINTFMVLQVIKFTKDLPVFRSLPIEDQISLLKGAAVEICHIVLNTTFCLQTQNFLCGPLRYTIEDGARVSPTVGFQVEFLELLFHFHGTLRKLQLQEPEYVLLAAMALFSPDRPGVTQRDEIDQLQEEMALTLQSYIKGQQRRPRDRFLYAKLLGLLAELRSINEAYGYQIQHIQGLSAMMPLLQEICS

Regarding `CCCC1O[C@@H]2C[C@H]3[C@@H]4CCC5=CC(=O)C=C[C@]5(C)[C@H]4[C@@H](O)C[C@]3(C)[C@]2(C(=O)CO)O1` (stereo partly drawn), the Potency result in test [1], in test [3], in [4], in [6], in test [8] and in [9] was “inactive” throughout. Moreover, the Potency result in test [10], in [11], in test [12] and in test [13] was “inactive” in each case. In addition, the Potency is 48.6 µM (active) in [2]; 49 µM (active) and 54.9 µM (active) in test [14]. Further, the molecule was classed as inactive in [5] and in [7].
For the molecule `Clc1ccc(C(Cn2ccnc2)OCc2ccc(Sc3ccccc3)cc2)c(Cl)c1` (stereo not drawn), the Potency result in [1], in test [2], in [3], in test [15], in test [8] and in test [9] was “inactive” throughout. Also, the Potency entry in test [10], in [11], in test [12], in test [16] and in test [14] was “inactive” in each case.
Take `Cn1cc(C(=O)[C@@H]2CCc3nc[nH]c3C2)c2ccccc21`: the Potency entry in [1], in [2], in test [3], in [15], in test [8] and in test [9] was “inactive” each time. Besides, the Potency entry in test [10], in test [17], in test [11], in test [12], in [13] and in [16] was “inactive” throughout. The Potency result in test [14] is “inactive”.
With `O=C1Cc2cc(CCN3CCN(c4nsc5ccccc45)CC3)c(Cl)cc2N1`, the Potency result in test [1], in test [2], in test [3], in [8], in test [9] and in test [10] was “inactive” throughout. Besides, the Potency entry in test [17], in test [11] and in [16] was “inactive” in each case. Also, the results for the Potency in [18] and in test [15] were 20.3 µM (active) and 29.8 µM (active), respectively. For the same molecule, the molecule was classed as inactive in test [5] and in test [7].
Take `Nc1c(Cl)cc(Cl)cc1Cl`: the Potency entry in test [1], in test [2], in test [3], in test [15], in test [8] and in test [9] was “inactive” in each case. Further, the Potency result in [10], in test [17], in test [11], in test [12], in test [16] and in test [14] was “inactive” each time.
As for `CCCCN(CCCC)C(=O)N(CCCC)CCCC`, the Potency result in test [1], in test [2], in test [3], in test [15], in test [8] and in test [9] was “inactive” each time. Moreover, the Potency result in [10], in test [17], in test [12] and in test [14] was “inactive” in each case. The Potency in test [11] was 30.6 µM (active).
Regarding `CN(C)[C@@H]1C(=O)C(C(N)=O)=C(O)[C@@]2(O)C(=O)C3=C(O)c4c(O)cccc4C[C@H]3C[C@@H]12`, the Potency entry in test [1], in [2], in [3], in [15], in [8] and in test [9] was “inactive” in each case. Moreover, the Potency entry in test [10], in [17], in test [11], in test [12], in test [16] and in test [14] was “inactive” in each case.
As for `Cc1cc2c(cc1C(F)(F)F)N(C(=O)Nc1ccc(Oc3cccnc3C)nc1)CC2`, the Potency result in [1], in test [2], in test [3], in test [8], in test [9] and in test [10] was “inactive” throughout. Further, the Potency entry in [17], in test [11] and in test [13] was “inactive” each time. For the same molecule, the Potency in [15] is 15.6 µM (active); in test [19] it was 7.81 µM (active).
`CC(NN)c1ccccc1` (stereo not drawn): the activity change, negative = cytotoxicity in test [1] was 1.08% [at 19 µM]; in [10], 5.95% [at 19 µM]; in test [14] it was 1.2% [at 15.8 µM]. The activity, negative = inhibition in [2] was 37.3% [at 19 µM]; in [17] it was 27.3% [at 19 µM]. Moreover, in [3], the Potency entry is “inactive”. Also, the values for the viability change, negative = cytotoxic in [15], in [9] and in test [12] were 6.9% [at 19 µM], -0.8% [at 19 µM] and -1.05% [at 19 µM], respectively. Moreover, in test [8], the activity change, negative = inhibition was -10.4% [at 23.6 µM]. The activation in test [16] is -0.741% [at 19 µM].
